# Laboratory results: the supplement of paper PMC3545927
# The other results are listed elsewhere or left out. No count for the full screen is at hand.
# Target: furin, P09958
# Test: furin cleavage Z-score vs untreated control; higher = more cleavage, active = 3.5 or more, inactive = 1 or less, 8 variable residues between constant flanks
# How it was run: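 To give the cleavage Z-score, log read counts were set against furin-free reactions, lowess-adjusted and scaled by median absolute deviation. These counts came from PCR adapter-tagged, sequenced DNA released when purified furin cut 8-mer peptides fused to a cDNA oligonucleotide and held on magnetic beads by their N-terminus. Digests were 0.01 ml, 1:10 enzyme:substrate, in 50 mM HEPES pH 7.5 with CaCl2 and NaCl, for 7.5, 15 or 30 min.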
# furin, P09958, sequence (P09958 whole entry): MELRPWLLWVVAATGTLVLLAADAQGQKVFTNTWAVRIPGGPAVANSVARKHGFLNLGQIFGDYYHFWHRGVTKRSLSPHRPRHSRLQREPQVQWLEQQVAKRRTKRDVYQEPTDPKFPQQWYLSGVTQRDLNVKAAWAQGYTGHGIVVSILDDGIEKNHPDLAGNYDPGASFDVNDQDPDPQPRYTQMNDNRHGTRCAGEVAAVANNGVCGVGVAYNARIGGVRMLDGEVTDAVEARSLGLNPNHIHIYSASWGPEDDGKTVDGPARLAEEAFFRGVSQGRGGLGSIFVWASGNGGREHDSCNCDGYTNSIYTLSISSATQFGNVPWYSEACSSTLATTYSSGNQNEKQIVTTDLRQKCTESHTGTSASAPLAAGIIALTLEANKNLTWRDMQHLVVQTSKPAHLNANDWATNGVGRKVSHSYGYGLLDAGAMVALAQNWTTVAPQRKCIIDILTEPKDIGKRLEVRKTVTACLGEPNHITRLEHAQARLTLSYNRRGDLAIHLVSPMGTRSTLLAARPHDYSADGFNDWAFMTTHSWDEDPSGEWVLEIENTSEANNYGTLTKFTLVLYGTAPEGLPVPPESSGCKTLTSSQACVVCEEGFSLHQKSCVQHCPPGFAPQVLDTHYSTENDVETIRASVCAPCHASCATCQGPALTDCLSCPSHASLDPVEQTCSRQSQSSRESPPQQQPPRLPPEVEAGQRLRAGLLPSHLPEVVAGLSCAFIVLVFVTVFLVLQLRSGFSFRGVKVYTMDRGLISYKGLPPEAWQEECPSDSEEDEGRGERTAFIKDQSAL
Sequence,furin cleavage Z-score (7.5 min),furin cleavage Z-score (15 min),furin cleavage Z-score (30 min)
CAMEECDQHLAGNASASA [HC32],-1.25 (inactive),-0.295 (inactive),0.17 (inactive)
CAGKAIPLEVAGNASASA [HC849],-0.874 (inactive),-0.849 (inactive),-0.983 (inactive)
CAEVVGSTWVAGNASASA [HC122],-0.227 (inactive),0.0769 (inactive),0.871 (inactive)
CASTDCSAHLAGNASASA [HC2511],-0.745 (inactive),-1.14 (inactive),1.19
CAAPKRRRRGAGNASASA [FS-323],4.98 (active),4.92 (active),3.74 (active)
CAAPARERRGAGNASASA [FS-6],7.34 (active),8.29 (active),7.48 (active)
CAPGHLRRRGAGNASASA [FS-1046],-0.0765 (inactive),0.0326 (inactive),0.261 (inactive)
CALFRRRRRGAGNASASA [FS-606],5.12 (active),5.02 (active),5.06 (active)
CAPHRRRRRGAGNASASA [FS-555],5.9 (active),4.87 (active),5.4 (active)
CAVIPVRRRGAGNASASA [HC730],-0.464 (inactive),0.132 (inactive),-0.326 (inactive)
CATPPRERRGAGNASASA [FS-1095],-0.768 (inactive),-0.415 (inactive),-0.163 (inactive)
CAHGLVSFLVAGNASASA [HC542],0.693 (inactive),-0.401 (inactive),0.576 (inactive)
CAVDYPYRLWAGNASASA [HC465],0.139 (inactive),0.651 (inactive),1.32
CATGPCSGSWAGNASASA [HC1856],-0.371 (inactive),-0.739 (inactive),-1.48 (inactive)
CARLKKFQEAAGNASASA [FS-2987],-0.948 (inactive),-1.1 (inactive),-1.63 (inactive)
CAGENLYFQSAGNASASA [TV1],-1.03 (inactive),-1.63 (inactive),-0.511 (inactive)
CAPINAYTTGAGNASASA [HC1191],0.157 (inactive),0.17 (inactive),0.965 (inactive)
CAAESRACRGAGNASASA [FS-742],-0.725 (inactive),-0.739 (inactive),-0.66 (inactive)
CACHRRMRRGAGNASASA [FS-404],10.7 (active),8.52 (active),8.21 (active)
CAAERRHYRPAGNASASA [FS-969],0.389 (inactive),0.437 (inactive),0.0544 (inactive)
CAAERRRRRGAGNASASA [FS-2],4.28 (active),3.26,2.64
CADEVDNKVKAGNASASA [CS4],-0.725 (inactive),-1.22 (inactive),-1.28 (inactive)
